Measurements published in PubChem BioAssay (NCATS).
Records with an inconclusive call do not appear. Calls of active or inactive are those of the source. Unless noted, the call rests on the fitted dose curve. Square brackets hold non-standard residues; d marks the D form. Peptide text beside a SMILES is read from it. * marks the point of attachment. Sta = CC(C)C[C@H](N)[C@@H](O)CC(=O)O; Isovaleryl = CC(C)CC(=O)*

system: not listed separately; test: qHTS for Inhibitors of the Functional Ribonucleoprotein Complex (vRNP) of Lymphocytic Choriomeningitis Arenaviruses (LCMV): Viability assay - alamar blue signal for LCMV Primary Screen (AID 1347085; calls by dose curve; tested in HEK293 reporter line; further: nearly all actives have a fitted effect of over 80% in size); details: alamar blue viability counter-screen, LCMV vRNP screen cells; series mostly up to 57.5 µM; activity change, negative = lower viability: at the top concentration
On the % scale 0 is the no-effect control and ±100 the full control effect.

| SMILES | Potency | activity change, negative = lower viability |
| --- | --- | --- |
| Cn1c(=O)c2c(ncn2C)n(C)c1=O | inactive | – |
| CN(C)CCn1nnnc1SCC1=C(C(=O)O)N2C(=O)[C@@H](NC(=O)Cc3csc(N)n3)[C@H]2SC1 | – | 4.26% (inactive) |
| CN(CCCN1c2ccccc2CCc2ccccc21)CC(=O)c1ccc(Cl)cc1 | – | 3.27% (inactive) |
| O=C(NCC1CN(c2ccc(N3CCOCC3=O)cc2)C(=O)O1)c1ccc(Cl)s1 (stereo not drawn) | inactive | – |
| CC(C)(C)C(=O)OCOC(=O)[C@@H]1N2C(=O)[C@@H](NC(=O)[C@H](N)c3ccccc3)[C@H]2SC1(C)C | – | 4.49% (inactive) |
| Oc1ccc(CCNCCCCCCNCCc2ccccc2)cc1O | – | -3.04% (inactive) |
| CCCOc1ccccc1-c1nc2n[nH]nc2c(=O)[nH]1 | inactive | – |
| CCOC(=O)C(=O)CCc1ccccc1 | – | 0.873% (inactive) |
| Nc1ccc2c(c1)CN1C(=O)c3ccccc3C1=N2 | – | -0.923% [at 24.7 µM] (inactive) |
| C[C@@H]1CCC[C@H](C)N1CCCC(O)(c1ccccc1)c1ccccn1 (stereo partly drawn) | – | -7.76% (inactive) |
| COc1ccc2c(c1)c(CC(=O)O)c(C)n2C(=O)c1ccc(Cl)cc1 | inactive | – |
| O=C(O)c1cccnc1Nc1cccc(C(F)(F)F)c1 | inactive | – |
| CCC(=O)O[C@]1(C(=O)COC)[C@@H](C)C[C@H]2[C@@H]3CCC4=CC(=O)C=C[C@]4(C)C3(F)[C@@H](O)C[C@@]21C (stereo partly drawn) | – | -7.71% (inactive) |
| C1CCN2C[C@@H]3C[C@@H](CN4CCCC[C@@H]34)[C@H]2C1 | – | 3.35% (inactive) |
| O=C(CCCCC(=O)Nc1c(I)cc(I)c(C(=O)O)c1I)Nc1c(I)cc(I)c(C(=O)O)c1I | – | 0.223% (inactive) |
| Cc1nc(C2CCCCC2)c(-c2ccc(S(N)(=O)=O)c(F)c2)o1 | – | -3.24% (inactive) |
| O=C(CCCN1CCC(O)(c2ccc(Br)cc2)CC1)c1ccc(F)cc1 | – | 2.12% (inactive) |
| CC(=O)OCC1=C(C(=O)O)N2C(=O)[C@@H](NC(=O)CSc3ccncc3)[C@H]2SC1 | – | -3.07% (inactive) |
| CCCCC/C=C\C/C=C\CCCCCCCC(=O)NC(C)c1ccccc1 (stereo not drawn) | – | 17.5% (inactive) |
| N[C@@H](Cc1ccc(O)cc1)C(=O)O | – | 1.19% [at 11.5 µM] (inactive) |

| SMILES | Potency | activity change, negative = lower viability |
| --- | --- | --- |
| COc1cc(OC)cc(OC)c1 | – | 15.2% (inactive) |
| O=Cc1ccccc1C=O | – | -2.67% (inactive) |
| CCCCCOc1ccccc1/C(=C\SC)n1ccnc1 | – | -63.6% (inactive) |
| CC(C)CC(=O)N[C@H](C(=O)N[C@H](C(=O)N[C@@H](CC(C)C)[C@@H](O)CC(=O)N[C@@H](C)C(=O)N[C@@H](CC(C)C)[C@@H](O)CC(=O)O)C(C)C)C(C)C (Isovaleryl-VV[Sta]A[Sta]-OH) | – | -51.8% (inactive) |
| CCOc1ccc(NC(C)=O)cc1 | – | 0.174% (inactive) |
| CNc1c2c(nn1C)CCCC2 | – | -4.5% (inactive) |
| C/C(=C(\CCOP(=O)(O)O)SC(=O)c1ccccc1)N(C=O)Cc1cnc(C)nc1N | – | -0.415% [at 5.82 µM] (inactive) |
| Cn1cnc2c1c(=O)[nH]c(=O)n2C | inactive | – |
| O=C1NCN(c2ccccc2)C12CCN(CCCC(c1ccc(F)cc1)c1ccc(F)cc1)CC2 | – | 9.41% (inactive) |
| C[N+]12CCC(CC1)C(OC(=O)C(O)(c1ccccc1)c1ccccc1)C2 (stereo not drawn) | – | 3.63% (inactive) |
| CCCC(=O)O[C@]1(C(=O)CC)CC[C@H]2[C@@H]3CCC4=CC(=O)CC[C@]4(C)[C@H]3[C@@H](O)C[C@@]21C | – | 3.38% (inactive) |
| CC1(c2ccccc2)OC(C(=O)O)=CC1=O (stereo not drawn) | – | -0.619% (inactive) |
| CN(C(=O)CCCOc1ccc2[nH]c(=O)ccc2c1)C1CCCCC1 | – | 39.3% (inactive) |
| CCN(CC)CCOc1ccc(Cc2ccccc2)cc1 | – | -12.2% (inactive) |
| O=C(CCCN1CC=C(n2c(=O)[nH]c3ccccc32)CC1)c1ccc(F)cc1 | – | -3.92% (inactive) |
| Clc1ccc2c(c1)CCc1cccnc1C2=C1CCNCC1 | – | -149% (inactive) |
| CNC(=O)c1c(I)c(NC(=O)CCCCC(=O)Nc2c(I)c(C(=O)O)c(I)c(C(=O)NC)c2I)c(I)c(C(=O)O)c1I | – | 2.66% (inactive) |
| O=S1(=O)OC(c2ccc(O)cc2)(c2ccc(O)cc2)c2ccccc21 | – | -4.32% (inactive) |
| COc1cc(NS(=O)(=O)c2ccc(N)cc2)nc(OC)n1 | inactive | – |

molecular target: Nucleoprotein (Lymphocytic choriomeningitis virus (strain Armstrong)) (UniProt P09992); test: qHTS for Inhibitors of the Functional Ribonucleoprotein Complex (vRNP) of Lymphocytic Choriomeningitis Arenaviruses (LCMV): LCMV Primary Screen - GLuc reporter signal (AID 1347086); details: LCMV minigenome vRNP cell assay, Gaussia luciferase reporter; series mostly up to 57.5 µM; activity change, negative = inhibition: at the top concentration; further: nearly all actives have a fitted effect of over 70% in size
Sequence (P09992 whole entry, looked up): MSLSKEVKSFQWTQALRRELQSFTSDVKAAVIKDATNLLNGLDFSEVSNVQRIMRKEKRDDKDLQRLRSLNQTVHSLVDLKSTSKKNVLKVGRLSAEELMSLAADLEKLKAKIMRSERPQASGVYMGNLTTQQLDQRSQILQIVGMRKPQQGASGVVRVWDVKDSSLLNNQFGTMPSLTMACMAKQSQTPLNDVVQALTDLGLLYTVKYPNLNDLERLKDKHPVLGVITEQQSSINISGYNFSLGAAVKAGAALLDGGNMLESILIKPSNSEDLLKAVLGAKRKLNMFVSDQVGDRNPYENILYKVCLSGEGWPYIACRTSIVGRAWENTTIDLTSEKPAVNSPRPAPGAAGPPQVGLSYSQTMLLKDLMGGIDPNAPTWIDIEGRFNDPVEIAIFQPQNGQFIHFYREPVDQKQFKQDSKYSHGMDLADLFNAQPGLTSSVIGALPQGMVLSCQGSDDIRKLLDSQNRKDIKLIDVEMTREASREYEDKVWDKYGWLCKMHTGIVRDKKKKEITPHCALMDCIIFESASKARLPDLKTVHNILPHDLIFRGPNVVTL

| SMILES | Potency | activity change, negative = inhibition |
| --- | --- | --- |
| Cn1c(=O)c2c(ncn2C)n(C)c1=O | inactive | – |
| CN(C)CCn1nnnc1SCC1=C(C(=O)O)N2C(=O)[C@@H](NC(=O)Cc3csc(N)n3)[C@H]2SC1 | – | 6.08% (inactive) |
| CN(CCCN1c2ccccc2CCc2ccccc21)CC(=O)c1ccc(Cl)cc1 | – | 2.86% (inactive) |
| O=C(NCC1CN(c2ccc(N3CCOCC3=O)cc2)C(=O)O1)c1ccc(Cl)s1 (stereo not drawn) | inactive | – |
| CC(C)(C)C(=O)OCOC(=O)[C@@H]1N2C(=O)[C@@H](NC(=O)[C@H](N)c3ccccc3)[C@H]2SC1(C)C | – | 9.99% (inactive) |
| Oc1ccc(CCNCCCCCCNCCc2ccccc2)cc1O | – | 6.6% (inactive) |
| CCCOc1ccccc1-c1nc2n[nH]nc2c(=O)[nH]1 | inactive | – |
| CCOC(=O)C(=O)CCc1ccccc1 | – | 7.41% (inactive) |
| Nc1ccc2c(c1)CN1C(=O)c3ccccc3C1=N2 | – | 10.7% [at 24.7 µM] (inactive) |
| C[C@@H]1CCC[C@H](C)N1CCCC(O)(c1ccccc1)c1ccccn1 (stereo partly drawn) | – | 5.15% (inactive) |
| COc1ccc2c(c1)c(CC(=O)O)c(C)n2C(=O)c1ccc(Cl)cc1 | inactive | – |
| O=C(O)c1cccnc1Nc1cccc(C(F)(F)F)c1 | inactive | – |
| CCC(=O)O[C@]1(C(=O)COC)[C@@H](C)C[C@H]2[C@@H]3CCC4=CC(=O)C=C[C@]4(C)C3(F)[C@@H](O)C[C@@]21C (stereo partly drawn) | – | 6.65% (inactive) |
| C1CCN2C[C@@H]3C[C@@H](CN4CCCC[C@@H]34)[C@H]2C1 | – | 21.6% (inactive) |
| O=C(CCCCC(=O)Nc1c(I)cc(I)c(C(=O)O)c1I)Nc1c(I)cc(I)c(C(=O)O)c1I | – | 23.4% (inactive) |
| Cc1nc(C2CCCCC2)c(-c2ccc(S(N)(=O)=O)c(F)c2)o1 | – | -5.06% (inactive) |
| O=C(CCCN1CCC(O)(c2ccc(Br)cc2)CC1)c1ccc(F)cc1 | – | 0.0631% (inactive) |
| CC(=O)OCC1=C(C(=O)O)N2C(=O)[C@@H](NC(=O)CSc3ccncc3)[C@H]2SC1 | – | 28% (inactive) |
| CCCCC/C=C\C/C=C\CCCCCCCC(=O)NC(C)c1ccccc1 (stereo not drawn) | – | -25.2% (inactive) |
| N[C@@H](Cc1ccc(O)cc1)C(=O)O | – | 16.2% [at 11.5 µM] (inactive) |

| SMILES | Potency | activity change, negative = inhibition |
| --- | --- | --- |
| COc1cc(OC)cc(OC)c1 | – | 12.9% (inactive) |
| O=Cc1ccccc1C=O | – | -6.41% (inactive) |
| CCCCCOc1ccccc1/C(=C\SC)n1ccnc1 | – | -64.2% (inactive) |
| CC(C)CC(=O)N[C@H](C(=O)N[C@H](C(=O)N[C@@H](CC(C)C)[C@@H](O)CC(=O)N[C@@H](C)C(=O)N[C@@H](CC(C)C)[C@@H](O)CC(=O)O)C(C)C)C(C)C (Isovaleryl-VV[Sta]A[Sta]-OH) | – | -14.4% (inactive) |
| CCOc1ccc(NC(C)=O)cc1 | – | 5.62% (inactive) |
| CNc1c2c(nn1C)CCCC2 | – | -8.79% (inactive) |
| C/C(=C(\CCOP(=O)(O)O)SC(=O)c1ccccc1)N(C=O)Cc1cnc(C)nc1N | – | -1.19% [at 5.82 µM] (inactive) |
| Cn1cnc2c1c(=O)[nH]c(=O)n2C | inactive | – |
| O=C1NCN(c2ccccc2)C12CCN(CCCC(c1ccc(F)cc1)c1ccc(F)cc1)CC2 | – | -1.39% (inactive) |
| C[N+]12CCC(CC1)C(OC(=O)C(O)(c1ccccc1)c1ccccc1)C2 (stereo not drawn) | – | -2.71% (inactive) |
| CCCC(=O)O[C@]1(C(=O)CC)CC[C@H]2[C@@H]3CCC4=CC(=O)CC[C@]4(C)[C@H]3[C@@H](O)C[C@@]21C | – | 1.79% (inactive) |
| CC1(c2ccccc2)OC(C(=O)O)=CC1=O (stereo not drawn) | – | 1.16% (inactive) |
| CN(C(=O)CCCOc1ccc2[nH]c(=O)ccc2c1)C1CCCCC1 | inactive | – |
| CCN(CC)CCOc1ccc(Cc2ccccc2)cc1 | – | -35.9% (inactive) |
| O=C(CCCN1CC=C(n2c(=O)[nH]c3ccccc32)CC1)c1ccc(F)cc1 | – | -11.7% (inactive) |
| Clc1ccc2c(c1)CCc1cccnc1C2=C1CCNCC1 | – | -68.8% (inactive) |
| CNC(=O)c1c(I)c(NC(=O)CCCCC(=O)Nc2c(I)c(C(=O)O)c(I)c(C(=O)NC)c2I)c(I)c(C(=O)O)c1I | – | 5.72% (inactive) |
| O=S1(=O)OC(c2ccc(O)cc2)(c2ccc(O)cc2)c2ccccc21 | – | 4.39% (inactive) |
| COc1cc(NS(=O)(=O)c2ccc(N)cc2)nc(OC)n1 | inactive | – |
